# Data from PubChem BioAssay (EPA / NIEHS).
# Inconclusive results are not listed. Activity calls are given as the source filed them. Rule for the calls, unless noted: active = hit-call score of the fitted dose curve at least 0.9, where 1 is the maximum; inactive = score below 0.9.
# Key:
# [1] = TOX21_p53_BLA_p2_viability: Viability Assessment in the Tox21 HCT-116 p53 Agonism Beta-lactamase Assay, Phase 2 (AID 2283591; active = hit-call score of the fitted dose curve at least 0.9, where 1 is the maximum;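 note: actives lower the ATP signal meaning cytotoxicity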)
# Method in brief: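 Cytotoxicity readout: CellTiter-Glo ATP luminescence, 30 min at room temperature, after the beta-lactamase read. Cells were HCT116 exposed 16 h at 37C to compounds pin-transferred at 217-fold dilution from DMSO stocks.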
# [2] = target: Cellular tumor antigen p53 (Homo sapiens) (UniProt P04637); test: TOX21_p53_BLA_p2_ratio: Tox21 HCT-116 p53 Agonism Beta-lactamase Assay, Ratio, Phase 2 (AID 2283592; active = hit-call score of the fitted dose curve at least 0.9, where 1 is the maximum)
# Sequence of Cellular tumor antigen p53 (Homo sapiens) (P04637 whole entry, looked up): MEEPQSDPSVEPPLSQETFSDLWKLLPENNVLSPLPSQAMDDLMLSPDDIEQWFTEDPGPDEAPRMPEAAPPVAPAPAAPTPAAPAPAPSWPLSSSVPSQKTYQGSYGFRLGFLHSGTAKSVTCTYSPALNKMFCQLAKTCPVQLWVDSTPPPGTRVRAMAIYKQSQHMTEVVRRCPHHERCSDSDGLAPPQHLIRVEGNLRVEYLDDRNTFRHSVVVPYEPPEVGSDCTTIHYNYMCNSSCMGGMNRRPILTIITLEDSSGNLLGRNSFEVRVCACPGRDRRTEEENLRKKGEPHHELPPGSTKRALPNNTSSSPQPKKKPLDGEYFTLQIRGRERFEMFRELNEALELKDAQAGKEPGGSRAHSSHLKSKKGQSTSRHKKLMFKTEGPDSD
# Method in brief: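 Readout: blue/green (460/530 nm) FRET emission ratio after 2 h CCF4-AM loading at room temperature, excitation 405 nm. HCT116 p53 bla cells, 16 h compound exposure at 37C, 5% CO2; agonist direction fitted against DMSO baseline.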
# [3] = TOX21_p53_BLA_p3_viability: Viability Assessment in the Tox21 HCT-116 p53 Agonism Beta-lactamase Assay, Phase 3 (AID 2283593; active = hit-call score of the fitted dose curve at least 0.9, where 1 is the maximum;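 note: cells exposed to compound for 16 h before reading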)
# Method in brief: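 Cellular ATP was quantified by CellTiter-Glo luminescence, read after 30 min at room temperature. Beforehand, HCT116 cells (4000/well) received compound 5 h post-seeding, 217-fold diluted from DMSO, then incubated 16 h at 37C.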
# [4] = target: Cellular tumor antigen p53 (Homo sapiens) (UniProt P04637); test: TOX21_p53_BLA_p3_ratio: Tox21 HCT-116 p53 Agonism Beta-lactamase Assay, Ratio, Phase 3 (AID 2283596; active = hit-call score of the fitted dose curve at least 0.9, where 1 is the maximum)
# Method in brief: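 Cells were seeded at 4000/well, rested 5 h at 37C, then dosed with DMSO compound solutions (217-fold dilution) for 16 h. CCF4-AM substrate was loaded for 2 h at room temperature, and the 460/530 nm emission ratio was fitted for gain of signal versus DMSO.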
# [5] = TOX21_p53_BLA_p4_viability: Viability Assessment in the Tox21 HCT-116 p53 Agonism Beta-lactamase Assay, Phase 4 (AID 2283597; active = hit-call score of the fitted dose curve at least 0.9, where 1 is the maximum;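 note: hits lower the luminescence signal meaning cytotoxicity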)
# Method in brief: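 ATP content by CellTiter-Glo luminescence, 30 min RT, read after the beta-lactamase ratio step. Cells: HCT116, 4000/well, compound added after 5 h, exposure 16 h at 37C. Signal loss = reduced viability.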
# [6] = target: Cellular tumor antigen p53 (Homo sapiens) (UniProt P04637); test: TOX21_p53_BLA_p5_ratio: Tox21 HCT-116 p53 Agonism Beta-lactamase Assay, Ratio, Phase 5 (AID 2283599; active = hit-call score of the fitted dose curve at least 0.9, where 1 is the maximum)
# Method in brief: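 Beta-lactamase reporter ratio (blue 460 nm over green 530 nm, 405 nm excitation) after 2 h CCF4-AM loading, in HCT-116 cells exposed 16 h at 37 C to compounds pinned at 217-fold dilution. Increases relative to DMSO baseline scored.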
# [7] = TOX21_p53_BLA_p5_viability: Viability Assessment in the Tox21 HCT-116 p53 Agonism Beta-lactamase Assay, Phase 5 (AID 2283600; active = hit-call score of the fitted dose curve at least 0.9, where 1 is the maximum)
# Method in brief: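 ATP luminescence (CellTiter-Glo, 30 min, RT) served as the viability read-out, with loss of signal indicating cytotoxicity. Compounds in DMSO were pinned at a 217-fold dilution onto 4000 cells/well and incubated 16 h, 37C.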
# [8] = target: Cellular tumor antigen p53 (Homo sapiens) (UniProt P04637); test: TOX21_p53_BLA_p4_ratio: Tox21 HCT-116 p53 Agonism Beta-lactamase Assay, Ratio, Phase 4 (AID 2283601; active = hit-call score of the fitted dose curve at least 0.9, where 1 is the maximum)
# Method in brief: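 Signal is the blue/green (460nm/530nm) ratio of cleaved versus uncleaved CCF4-AM substrate, read after 2 h substrate loading. Cells were HCT116 carrying the p53-responsive beta-lactamase reporter, dosed 16 h at 37C, 5% CO2; CellTiter-Glo measured in parallel.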
# [9] = CCTE_Shafer_MEA_dev_firing_rate_mean: CCTE's Neural Network Formation Assay for Mean Firing Rate, Shafer Lab (AID 2284031);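 note: curve fitted for loss of firing so AC50 reflects decreased mean firing rate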
# Method in brief: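 Read-out: spike count/recording length, averaged over active electrodes, then AUC across days 5, 7, 9, 12. Rat cortical cultures on MEA; continuous 12-day exposure, media and treatment renewed DIV 5, 9; DMSO baseline.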
# [10] = CCTE_Shafer_MEA_dev_per_burst_spike_percent: CCTE's Neural Network Formation Assay for Percent of Spikes in a Burst, Shafer Lab (AID 2284032);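 note: fitted as a decrease in burst spike percentage below DMSO baseline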
# Method in brief: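 Value is trapezoidal AUC over recordings on days 5, 7, 9 and 12 of the well-mean fraction of spikes falling in single-electrode bursts; rat cortical cultures exposed continuously from plating, treatment renewed DIV 5 and 9, fitted downward against DMSO.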
# [11] = CCTE_Shafer_MEA_dev_active_electrodes_number: CCTE's Neural Network Formation Assay for Number of Active Electrodes, Shafer Lab (AID 2284040; active = hit-call score of the fitted dose curve at least 0.9, where 1 is the maximum;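 note: potency for loss of active electrodes versus DMSO so lower counts are hits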)
# Method in brief: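 Developing rat cortical networks on MEAs, exposed DIV 0–12. Value is the AUC of active-electrode counts (≥5 spikes/min) from days 5, 7, 9, 12, relative to DMSO.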
# [12] = CCTE_Shafer_MEA_dev_burst_rate: CCTE's Neural Network Formation Assay for Burst Rate, Shafer Lab (AID 2284042);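 note: potency for loss of burst rate below DMSO control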
# Method in brief: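 Cells plated, treated day 0; recorded DIV 5, 7, 9, 12; fed and re-treated DIV 5, 9. Endpoint: bursts per recording time, active-electrode well mean, trapezoidal AUC, fitted in decreasing direction against DMSO baseline.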
# [13] = CCTE_Shafer_MEA_dev_bursting_electrodes_number: CCTE's Neural Network Formation Assay for Number of Bursting Electrodes, Shafer Lab (AID 2284043; active = hit-call score of the fitted dose curve at least 0.9, where 1 is the maximum;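 note: potency is for loss of bursting electrodes relative to DMSO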)
# Method in brief: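 Number of electrodes reaching ≥1 burst every 2 min was recorded at DIV 5, 7, 9 and 12 and collapsed as trapezoidal area under the curve. Cultures were rat cortical neurons on MEA plates, dosed continuously from plating with medium and treatment refreshed on DIV 5 and 9.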
# [14] = CCTE_Shafer_MEA_dev_per_burst_interspike_interval: CCTE's Neural Network Formation Assay for Burst Interspike Interval, Shafer Lab (AID 2284044);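 note: potency for a decrease of within-burst interspike interval below DMSO level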
# Method in brief: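 Readout is the average time between spikes inside single-electrode bursts, taken as a well mean across bursting electrodes. Cortical neurons from rat developed networks on MEA plates under continuous 12-day exposure; recordings on days 5, 7, 9 and 12 were integrated by trapezoidal AUC.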
# [15] = CCTE_Shafer_MEA_dev_burst_duration_mean: CCTE's Neural Network Formation Assay for Mean Burst Duration, Shafer Lab (AID 2284045);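 note: curve fitted for loss meaning shorter burst duration than DMSO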
# Method in brief: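 Mean single-electrode burst duration (first to last spike), averaged over bursting electrodes per well, then integrated as area-under-curve across recordings at days 5, 7, 9 and 12. Rat cortical cultures on MEAs, compound present from plating, refreshed at feeds.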
# [16] = CCTE_Shafer_MEA_dev_interburst_interval_mean: CCTE's Neural Network Formation Assay for Mean Interburst Interval, Shafer Lab (AID 2284046);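 note: well-mean interburst interval of bursting electrodes as AUC over four recording days; curve fitted for decrease in interburst interval relative to DMSO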
# Method in brief: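 Developing rat cortical networks on 48-well MEAs receive compound from the day of plating. Burst intervals from each active electrode are averaged per well, and AUC over the recording days is fitted in the negative direction against DMSO.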
# [17] = CCTE_Shafer_MEA_dev_inter_network_spike_interval_mean: CCTE's Neural Network Formation Assay for Mean Inter-network Spike Interval, Shafer Lab (AID 2284047);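 note: potency for a decrease in mean inter-network spike interval below DMSO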
# Method in brief: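 Rat cortical cultures, 1.5 x 10^5 cells/well on 48-well MEA plates; continuous exposure days 0–12, medium and compound refreshed DIV 5, 9. Mean time between consecutive network-spike peaks; AUC across DIV 5/7/9/12; DMSO baseline, negative fitting direction.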
# [18] = CCTE_Shafer_MEA_dev_network_spike_number: CCTE's Neural Network Formation Assay for Number of Network Spikes, Shafer Lab (AID 2284048);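 note: fit as a loss of signal meaning fewer network spikes than DMSO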
# Method in brief: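 Number of network spikes (coordinated firing across electrodes) recorded on days 5, 7, 9 and 12 and summarised as area under the curve. Rat cortical cultures on MEA, continuous compound exposure with full medium/treatment exchange at DIV 5 and 9.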
# [19] = CCTE_Shafer_MEA_dev_spike_duration_mean: CCTE's Neural Network Formation Assay for Mean Spike Duration, Shafer Lab (AID 2284051);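 note: mean network spike duration pooled as area under curve over DIV 5 to 12 recordings; potency for a decrease in mean network spike duration versus DMSO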
# Method in brief: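 Readout is the average length of network spikes, clustered firing across electrodes, summed over DIV 5, 7, 9 and 12 as area under the curve. Neurons from rat cortex developed networks on MEA plates under continuous 12-day exposure.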
# [20] = CCTE_Shafer_MEA_dev_network_spike_duration_std: CCTE's Neural Network Formation Assay for Standard Deviation of Network Spike Duration, Shafer Lab (AID 2284052);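 note: hits are decreases in network spike duration SD versus DMSO vehicle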
# Method in brief: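 Read-out is the trapezoidal area-under-the-curve across recordings made on days 5, 7, 9 and 12, fitted in the negative direction against DMSO baseline. Neurons were primary rat cortical cells treated from day 0, with treatment renewed at each feed.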
# [21] = CCTE_Shafer_MEA_dev_per_network_spike_spike_number_mean: CCTE's Neural Network Formation Assay for Mean Number of Spikes in a Network Spike, Shafer Lab (AID 2284053);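 note: fitted as decrease in spikes per network spike relative to DMSO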
# Method in brief: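 Continuous twelve-day exposure of developing rat cortical networks grown over 16 microelectrodes per well; spontaneous firing is captured at four time points, and the per-network-spike spike number is integrated over development by trapezoidal AUC.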
structure (smiles),measurement,setting,value
CCC[CH2][Sn]([CH2]CCC)([CH2]CCC)[O][Sn]([CH2]CCC)([CH2]CCC)[CH2]CCC,AC50,[1],708 nM (active)
same,outcome,[2],inactive
same,AC50,[3],236 nM (active)
same,AC50,[4],348 nM (active)
same,AC50,[5],668 nM (active)
same,AC50,[6],2.03 µM (active)
same,AC50,[7],1.37 µM (active)
same,AC50,[8],2.22 µM (active)
same,AC50,[9],24.5 nM (active)
same,AC50,[10],34.2 nM (active)
same,AC50,[11],42.9 nM (active)
same,AC50,[12],29.1 nM (active)
same,AC50,[13],37.8 nM (active)
same,AC50,[14],76.8 nM (active)
same,AC50,[15],34 nM (active)
same,AC50,[16],76.2 nM (active)
same,AC50,[17],31.5 nM (active)
same,AC50,[18],56.4 nM (active)
same,AC50,[19],30.8 nM (active)
same,AC50,[20],31.2 nM (active)
same,AC50,[21],29 nM (active)
